Reference: PubChem BioAssay (NCI)
Compounds without any hit were thinned out: in the full panel of roughly 83,000, 20% have a hit.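 Method: cells in 96-well plates; compound added at one concentration; 48 h incubation; percent growth measured; values under 10 scored active.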 Values without a mark were called inactive. Activity calls are given as the source filed them.

Experiments:
Assay in all cases: NCI-60 one-dose screen, 48 h (100 = growth as untreated, 0 = no growth, -100 = all killed)
Settings in all cases: 10 µM unless noted
NCI-H23 lung = tested on: NCI-H23 lung
NCI-H226 lung = tested on: NCI-H226 lung
NCI-H322M lung = tested on: NCI-H322M lung
HOP-62 NSCLC = tested on: HOP-62 NSCLC
NCI-H460 lung = tested on: NCI-H460 lung
HOP-92 NSCLC = tested on: HOP-92 NSCLC
NCI-H522 lung = tested on: NCI-H522 lung
A549/ATCC NSCLC = tested on: A549/ATCC NSCLC
786-0 renal = tested on: 786-0 renal
COLO 205 colon = tested on: COLO 205 colon

Row | SMILES | growth (NCI-H23 lung) | growth (NCI-H226 lung) | growth (NCI-H322M lung) | growth (HOP-62 NSCLC) | growth (NCI-H460 lung) | growth (HOP-92 NSCLC) | growth (NCI-H522 lung) | growth (A549/ATCC NSCLC) | growth (786-0 renal) | growth (COLO 205 colon)
1 | Cc1ccc(Nc2nc(N)nc(N)c2N=O)cc1Cl | 71.9% | 94.1% | 104% | 76% | 102% | 63% | 75.4% | 98.3% | 79.4% | 111%
2 | C=CCNc1nc(O)c(/C=C2\C=Nc3ncccc32)s1 | 6.83% (active) | 10.7% | 10.2% | -10.8% (active) | 2.18% (active) | -1.86% (active) | -5.27% (active) | 13.2% | 4.4% (active) | -20.1% (active)
3 | COc1cccc(C(=O)Nc2cccc(NC(=O)c3ccccn3)c2)c1 | 93.7% | 112% | 98.1% | 102% | 114% | 115% | 89.8% | 97.5% | 85.6% | 120%
4 | CC(C)C(=O)Nc1ncc(C(=O)NCCN(Cc2ccccc2)C(=O)c2ccc(S(=O)(=O)Nc3ccccc3)cc2)s1 | 97.3% | 98% | 98.9% | 94.3% | 99.8% | 106% | 83.6% | 103% | 96.6% | 118%
5 | C#CCOc1cccc(Nc2c(Cl)c(CCl)nc3ccc(Oc4ccccc4)cc23)c1 | 64.2% | 72.3% | 83.7% | 93.1% | 96.2% | 64.2% | -6.45% (active) | 90.7% | 17.7% | 83.2%
6 | COc1ccc(S(=O)(=O)Oc2ccc(-c3sc4cc(OS(=O)(=O)c5ccc(OC)cc5)ccc4c3C(=O)c3ccc(OCCN4CCCCC4)cc3)cc2)cc1 | 104% | 104% | 98.5% | 95.8% | 105% | 108% | 91.4% | 88.2% | 93% | 109%
7 | COc1ccc(C(=O)/C=C/c2ccc(C)cc2)cc1S(N)(=O)=O | 77.4% | 83% | 36.1% | 78.1% | 53.5% | 41.2% | 43.1% | 43.6% | 40.8% | 95.8%
8 | COc1cc(OCc2cccc(-c3ccc4c(c3)OCCO4)c2C)cc(OC)c1C=O | 52.4% | 32.6% | 85.3% | 73.4% | 72.2% | 79.5% | 42.7% | 69% | 67.1% | 40.8%
9 | COc1ccc(/C=C\c2cc(OC)c(OC)c(OC)c2)cc1OCC(=O)Nc1nc2ccccc2s1 | 23.5% | 41.7% | 61.6% | 62.5% | 1.29% (active) | 50.6% | -21.8% (active) | 29.9% | 51.4% | 6.65% (active)
10 | O=C(N/N=C/c1ccccc1Cl)c1ccccc1Nc1ccnc(C(F)(F)F)c1 | 16% | 3.35% (active) | 6.53% (active) | 1.91% (active) | 3.5% (active) | -17.1% (active) | -20.5% (active) | 7.28% (active) | -30.4% (active) | -38% (active)
11 | C[C@H]1c2ccccc2CN1CCCOc1cc2c(cc1OCC1CC1)C1(CCCC1)C(N)=N2 | 67.2% | 53.1% | 89.7% | 82% | 38.5% | 23.2% | 73.7% | 74.1% | 56.4% | -66.4% (active)
12 | Nc1nc(N)c2c(n1)NC(c1cccc(Nc3ccnc4cc(C(F)(F)F)ccc34)c1)CC(c1ccc(Cl)cc1)=N2 (stereo not given) | 64.7% | 82.7% | 89.3% | 52% | 20.4% | 34.5% | 32.6% | 40.8% | 68.9% | 29.5%
13 | CCNCCNc1c(C)c(-c2ccc(C(F)(F)F)cc2)c(C#N)c2nc3ccccc3n12 | 90% | 84.8% | 84.3% | 90.9% | 94.1% | 47.1% | 76.8% | 88.7% | 77% | 88.2%
14 | Cc1ccc(OCCOCCOCCOCCOc2ccc(C)n(O)c2=S)c(=S)n1O | 18.5% | 7.35% (active) | 23.6% | -0.489% (active) | 1.54% (active) | 36.8% | 17.9% | 12.5% | -5.93% (active) | 5.35% (active)
